Experimental data as given in PubChem BioAssay (Tox21).
Where “and” joins values, the source holds several entries; their conditions need not be identical. Equal entries are not always repeated. Inconclusive results are not listed. A number with no mark means an inactive call. Calls of active or inactive are those of the source. The call rests on the fitted dose curve; in most records, active means well fitted cell-killing curve with a large enough effect in the repeat runs; inconclusive means weak or mixed curves, or effect the other way; inactive means flat fitted curve, though single readings scatter.

Assay: cAMP Responsive Elements (CRE) small molecule antagonists, cell-based qHTS assay: qHTS cell viability counter screen (AID 2060913); further: nearly all actives have a fitted effect of over 40% in size
Conditions: CRE-bla HEK293T viability, CellTiter-Glo luminescence, 5 h; series mostly up to 92.4 µM; viability change, negative = cytotoxic: at the top concentration
Summary of the method: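 HEK293T CRE-bla, 2,000 cells/well, 18 h preincubation; cpd in DMSO + NKH477 0.25 uM final, 3 h 37 C/5% CO2; LiveBLAzer 2 h RT, then CellTiter-Glo 30 min RT, luminescence.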
On the % scale 0 is the no-effect control and ±100 the full control effect; potency means the concentration at half of the fitted maximal effect.

Question: With `CCN(CCO)CCn1c(Cc2ccccc2)nc2c1c(=O)n(C)c(=O)n2C` as the compound, how does the “viability change, negative = cytotoxic” value read?
Answer: -1.53% [at 42.5 µM]

Question: Which Potency does the source give for `O=C1C2(Cl)C3(Cl)C4(Cl)C(Cl)(Cl)C5(Cl)C3(Cl)C1(Cl)C5(Cl)C24Cl` (centres undefined) here?
Answer: 60.1 µM (active)

Question: Which “viability change, negative = cytotoxic” value does the source give for `CC(C)c1ccc(NC(=O)N(C)C)cc1` here?
Answer: 1.63%

Question: Which “viability change, negative = cytotoxic” value does the source give for `CC(C)(C)OOC(C)(C)CCC(C)(C)OOC(C)(C)C` here?
Answer: 6.58%

Question: For `CC(C)=CCOc1c2occc2cc2ccc(=O)oc12`, which “viability change, negative = cytotoxic” value is on record?
Answer: -0.113% [at 42.5 µM]

Question: With `Cn1cc[n+](C)c1` (tested in a mixture with another compound) as the compound, how does the “viability change, negative = cytotoxic” value read?
Answer: 15.4%

Question: For `COP(=S)(OC)SCn1nnc2ccccc2c1=O`, which Potency is on record?
Answer: inactive

Question: For `ClCCCN1CCN(c2cccc(Cl)c2)CC1`, which “viability change, negative = cytotoxic” value is on record?
Answer: -2.15% [at 42.5 µM]

Question: Which “viability change, negative = cytotoxic” value does the source give for `CCOC(=O)NC(C)(C)Cc1ccc(Cl)cc1` here?
Answer: -2.5% [at 42.5 µM]

Question: For `O=C(O)C(Br)CBr` (centres undefined), which “viability change, negative = cytotoxic” value is on record?
Answer: -1.45%

Question: With `O.O.O.O.O.O.O.O=S(=O)([O-])[O-].[Co+2]` as the compound, how does the “viability change, negative = cytotoxic” value read?
Answer: 15.2%

Question: For `CC(C)CC(C)Nc1ccc(Nc2ccccc2)cc1` (centres undefined), which “viability change, negative = cytotoxic” value is on record?
Answer: -14.1%

Question: Which “viability change, negative = cytotoxic” value does the source give for `C[C@]12CC[C@H]3[C@@H](CCC4=CC(=O)CC[C@@H]43)[C@@H]1CC[C@@H]2OC(=O)CCC1CCCCC1` here?
Answer: 0.477% [at 42.5 µM]

Question: For `CN(C)C(=S)[S-].CN(C)C(=S)[S-].[Cu+2]`, which Potency is on record?
Answer: 13.2 µM (active)

Question: For `C[As+](C)(C)CC(=O)[O-]`, which “viability change, negative = cytotoxic” value is on record?
Answer: 0.624%

Question: Which Potency does the source give for `Oc1cc(Cl)c(Cl)c(Cl)c1` here?
Answer: 51.7 µM (active)

Question: For `CCC(C)c1cc([N+](=O)[O-])cc([N+](=O)[O-])c1OC(=O)C=C(C)C` (centres undefined), which “viability change, negative = cytotoxic” value is on record?
Answer: -18%

Question: With `CCn1cc[n+](C)c1C` as the compound, how does the Potency read?
Answer: inactive

Question: For `CN1C(=O)CN=C(c2ccccc2)c2cc(Cl)ccc21`, which Potency is on record?
Answer: inactive

Question: For `CCC[CH2][Sn]([Cl])([CH2]CCC)[CH2]CCC`, which Potency is on record?
Answer: 3.86 µM (active) and 7.7 µM (active)

Question: With `C[C@]12CCC(=O)C=C1CC[C@@H]1[C@@H]2CC[C@]2(C)C(=O)CC[C@@H]12` as the compound, how does the Potency read?
Answer: inactive

Question: Which “viability change, negative = cytotoxic” value does the source give for `CCCSP(=S)(OCC)Oc1ccc(SC)cc1` (centres undefined) here?
Answer: -10.1%

Question: With `Oc1ccccc1-c1ccccc1` as the compound, how does the Potency read?
Answer: inactive

Question: For `Oc1ccc(Cl)cc1`, which Potency is on record?
Answer: inactive

Question: For `CC(C)NCC(O)c1ccccc1Cl` (centres undefined), which “viability change, negative = cytotoxic” value is on record?
Answer: -2.97% [at 42.5 µM]

Question: For `CCOS(=O)(=O)OCC`, which Potency is on record?
Answer: inactive

Question: Which “viability change, negative = cytotoxic” value does the source give for `O=C([O-])c1ccccn1.O=C([O-])c1ccccn1.O=C([O-])c1ccccn1.[Cr+3]` here?
Answer: -0.351%

Question: For `Clc1ccc(COC(Cn2ccnc2)c2ccc(Cl)cc2Cl)cc1` (centres undefined), which Potency is on record?
Answer: 50.8 µM (active) and 45.1 µM (active)

Question: For `O=C(O)c1cc(Cl)ccc1Cl`, which “viability change, negative = cytotoxic” value is on record?
Answer: 6.42%

Question: With `O=P(O)(O)CCCl` as the compound, how does the Potency read?
Answer: inactive

Question: For `CNCC(=O)c1ccc(O)c(O)c1`, which “viability change, negative = cytotoxic” value is on record?
Answer: 5.69% [at 42.5 µM]

Question: Which “viability change, negative = cytotoxic” value does the source give for `c1ccc(N=NNc2ccccc2)cc1` here?
Answer: 5.34%

Question: With `CON(C)C(=O)Nc1ccc(Br)c(Cl)c1` as the compound, how does the “viability change, negative = cytotoxic” value read?
Answer: 3.25%

Question: With `Nc1ccc(-c2ccc(N)c(Cl)c2)cc1Cl` as the compound, how does the Potency read?
Answer: inactive

Question: For `O=S(=O)(c1ccc(Cl)cc1)c1ccc(Cl)cc1`, which “viability change, negative = cytotoxic” value is on record?
Answer: -11.8%

Question: Which Potency does the source give for `O=[N+]([O-])c1ccc(O)c([N+](=O)[O-])c1` here?
Answer: 54.5 µM (active)

Question: With `C[N+]1(CCF)[C@@H]2CC[C@H]1CC(OC(=O)C(O)(c1ccccc1)c1ccccc1)C2` (some centres undefined) as the compound, how does the “viability change, negative = cytotoxic” value read?
Answer: 1.88% [at 42.5 µM]

Question: For `Nc1c(Oc2ccccc2)cc(O)c2c1C(=O)c1ccccc1C2=O`, which “viability change, negative = cytotoxic” value is on record?
Answer: 2.74% [at 42.5 µM]

Question: Which Potency does the source give for `CCCCOCC1CO1` (centres undefined) here?
Answer: inactive
